# According to PubChem BioAssay (NCI):
# Compounds without any hit were thinned out: in the full panel of roughly 79,000, 15% have a hit. Values without a mark were called inactive. Activity calls are given as the source filed them. Cut-off read from the data, not from the text of the source: active = growth inhibition above about 70%; inactive = the rest.
# How the values were obtained:
# [1] = NCI Yeast Anticancer Drug Screen. Data for the rad52 strain (AID 147);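 note: 0% = growth of vehicle-treated control cultures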; details: S. cerevisiae rad52 mutant growth inhibition, hits give high values
# Procedure, shortened: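 Yeast strain carrying a DNA damage repair alteration was exposed to test compounds. Growth inhibition was measured relative to vehicle-treated controls.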
# [2] = NCI Yeast Anticancer Drug Screen. Data for the wt1 strain (AID 149);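 note: 0% = growth of vehicle-treated wt1 cultures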; details: S. cerevisiae wt1 strain (SPY 50644) growth inhibition, hits give high values
# Procedure, shortened: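 Compounds are added to wt1 yeast cultures. Growth is then measured. Inhibition is expressed relative to vehicle-treated controls.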
# [3] = NCI Yeast Anticancer Drug Screen. Data for the rad50EPP+ strain (AID 151);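 note: 0% = growth of vehicle-treated control cultures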; details: S. cerevisiae rad50 mutant strain, hits give high values
# Procedure, shortened: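 Yeast strain carrying rad50 alteration (rad50EPP+) exposed to compounds; growth inhibition measured relative to vehicle-treated controls.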
# [4] = NCI Yeast Anticancer Drug Screen. Data for the rad50 strain (AID 155);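 note: 0% = growth of vehicle-only cultures of the same strain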; details: S. cerevisiae rad50 strain growth inhibition, hits give high values
# Procedure, shortened: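 Inhibition values express reduced yeast growth in compound-treated cultures relative to vehicle-treated controls.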
# [5] = NCI Yeast Anticancer Drug Screen. Data for the mec2-1 strain (AID 157); details: S. cerevisiae mec2-1 strain, hits give high values
# Procedure, shortened: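 mec2-1 yeast strain, carrying an alteration in DNA damage repair or cell cycle control, was exposed to compounds; growth inhibition was measured relative to vehicle-treated controls.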
# [6] = NCI Yeast Anticancer Drug Screen. Data for the rad14 strain (AID 159);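 note: 0% = growth of vehicle-treated control cultures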; details: S. cerevisiae rad14 strain growth inhibition, hits give high values
# Procedure, shortened: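 A mutant yeast strain defective in DNA damage repair is treated with compound; inhibition of its growth is scored against untreated, vehicle-exposed cultures.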
# [7] = NCI Yeast Anticancer Drug Screen. Data for the sgs1 mgt1 strain (AID 161);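 note: 0% = growth of cultures given vehicle only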; details: S. cerevisiae sgs1 mgt1 strain, hits give high values
# Procedure, shortened: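 Compounds are added to genetically altered yeast, and growth is compared with cultures given vehicle alone to give percent inhibition.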
# [8] = NCI Yeast Anticancer Drug Screen. Data for the CLN2oe strain (AID 163);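 note: 0% = growth of vehicle-only control cultures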; details: S. cerevisiae CLN2oe strain, hits give high values
# Procedure, shortened: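 Yeast cells carrying a defined cell-cycle control alteration were exposed to test compounds. Growth inhibition was scored against vehicle-treated control cultures.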
# [9] = NCI Yeast Anticancer Drug Screen. Data for the cln2 rad14 strain (AID 165);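 note: 0% = growth equal to vehicle treated cultures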; details: S. cerevisiae cln2 rad14 strain, hits give high values
# Procedure, shortened: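 Yeast carrying cln2 and rad14 alterations (cell cycle control and DNA damage repair) were exposed to compounds. Growth inhibition was measured against vehicle-treated controls.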
# [10] = NCI Yeast Anticancer Drug Screen. Data for the bub3 strain (AID 167); details: S. cerevisiae bub3 mutant strain, hits give high values
# Procedure, shortened: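 Steps: expose the mutant yeast strain to compound; grow alongside vehicle-treated cultures; measure growth; express inhibition against the vehicle cultures.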
# [11] = NCI Yeast Anticancer Drug Screen. Data for the wt2 strain (AID 169);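 note: 0% = growth of vehicle-treated yeast cultures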; details: S. cerevisiae wt2 strain growth inhibition, hits give high values
# Procedure, shortened: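 Yeast cells were exposed to test compounds, and growth inhibition was measured relative to vehicle-treated controls.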
# [12] = NCI Yeast Anticancer Drug Screen. Data for the mlh1 strain (AID 171);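 note: 0% = growth of vehicle-treated control cultures of the same strain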; details: S. cerevisiae mlh1 strain growth inhibition, hits give high values
# Procedure, shortened: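 Yeast carrying a defined genetic alteration in DNA damage repair or cell cycle control were exposed to test compounds. Growth inhibition was measured relative to vehicle-treated controls.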
# [13] = NCI Yeast Anticancer Drug Screen. Data for the rad18 strain (AID 177); details: S. cerevisiae rad18 mutant growth inhibition, hits give high values
# Procedure, shortened: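 Yeast carrying a defined DNA damage repair alteration were exposed to compounds. Growth inhibition was expressed relative to vehicle-treated controls.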
# [14] = NCI Yeast Anticancer Drug Screen. Data for the mgt1 strain (AID 153); details: S. cerevisiae mgt1 mutant growth inhibition, hits give high values
# Procedure, shortened: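 Yeast mgt1 strain (DNA repair/cell-cycle alteration panel) exposed to compounds; growth inhibition measured relative to vehicle-treated controls.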
# [15] = NCI Yeast Anticancer Drug Screen. Data for the sgs1 strain (AID 173);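 note: 0% = growth of vehicle-only control cultures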; details: S. cerevisiae sgs1 mutant, hits give high values
# Procedure, shortened: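 Yeast mutant strains carrying defined defects in DNA damage repair or cell cycle control were exposed to test compounds. Growth inhibition was scored against vehicle-treated controls.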
# [16] = NCI Yeast Anticancer Drug Screen. Data for the mlh1 rad18 strain (AID 175); details: S. cerevisiae mlh1 rad18 strain growth inhibition, hits give high values
# Procedure, shortened: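 Growth inhibition of the yeast strain was measured after compound exposure and expressed relative to vehicle-treated controls. The strain carries defined defects in DNA damage repair.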
# [17] = at 5.0 µM (retest, dose inferred, filed as 0.5)
# [18] = at 50.0 µM (retest, dose inferred, filed as 5.0)
compound,measurement,setting,value
CC(Br)C(=O)c1ccc2cc(Br)c3ccccc3c2c1 (stereo not given),growth inhibition,[1]; at 1.2 µM,-2%
same,growth inhibition,[1]; at 3.7 µM,-2%
same,growth inhibition,[1]; at 11.0 µM,-2%
same,growth inhibition,[1]; at 33.0 µM,4%
same,growth inhibition,[1]; at 100.0 µM,2%
same,growth inhibition,[2]; at 1.2 µM,0%
same,growth inhibition,[2]; at 3.7 µM,0%
same,growth inhibition,[2]; at 11.0 µM,1%
same,growth inhibition,[2]; at 33.0 µM,-5%
same,growth inhibition,[2]; at 100.0 µM,-3%
same,growth inhibition,[3]; at 1.2 µM,2%
same,growth inhibition,[3]; at 3.7 µM,14%
same,growth inhibition,[3]; at 11.0 µM,24%
same,growth inhibition,[3]; at 33.0 µM,35%
same,growth inhibition,[3]; at 100.0 µM,39%
same,growth inhibition,[4]; at 1.2 µM,1%
same,growth inhibition,[4]; at 3.7 µM,-2%
same,growth inhibition,[4]; [17],-3%
same,growth inhibition,[4]; at 11.0 µM,10%
same,growth inhibition,[4]; at 33.0 µM,0%
same,growth inhibition,[4]; [18],41%
same,growth inhibition,[4]; at 50.0 µM,63.7%
same,growth inhibition,[4]; at 100.0 µM,0%
same,growth inhibition,[5]; at 1.2 µM,2%
same,growth inhibition,[5]; at 3.7 µM,4%
same,growth inhibition,[5]; [17],-5%
same,growth inhibition,[5]; at 11.0 µM,6%
same,growth inhibition,[5]; at 33.0 µM,6%
same,growth inhibition,[5]; [18],12%
same,growth inhibition,[5]; at 50.0 µM,27.4%
same,growth inhibition,[5]; at 100.0 µM,16%
same,growth inhibition,[6]; at 1.2 µM,0%
same,growth inhibition,[6]; at 3.7 µM,-1%
same,growth inhibition,[6]; at 11.0 µM,0%
same,growth inhibition,[6]; at 33.0 µM,-5%
same,growth inhibition,[6]; at 100.0 µM,17%
same,growth inhibition,[7]; [17],2%
same,growth inhibition,[7]; [18],76% (active)
same,growth inhibition,[7]; at 50.0 µM,74.5% (active)
same,growth inhibition,[8]; at 1.2 µM,-4%
same,growth inhibition,[8]; at 3.7 µM,-2%
same,growth inhibition,[8]; at 11.0 µM,-7%
same,growth inhibition,[8]; at 33.0 µM,-4%
same,growth inhibition,[8]; at 100.0 µM,-1%
same,growth inhibition,[9]; [17],-24%
same,growth inhibition,[9]; [18],-32%
same,growth inhibition,[9]; at 50.0 µM,26.5%
same,growth inhibition,[10]; at 1.2 µM,-7%
same,growth inhibition,[10]; at 3.7 µM,-1%
same,growth inhibition,[10]; [17],-10%
same,growth inhibition,[10]; at 11.0 µM,3%
same,growth inhibition,[10]; at 33.0 µM,2%
same,growth inhibition,[10]; [18],23%
same,growth inhibition,[10]; at 50.0 µM,58%
same,growth inhibition,[10]; at 100.0 µM,-3%
same,growth inhibition,[11]; at 1.2 µM,-3%
same,growth inhibition,[11]; at 3.7 µM,-1%
same,growth inhibition,[11]; at 11.0 µM,-1%
same,growth inhibition,[11]; at 33.0 µM,3%
same,growth inhibition,[11]; at 100.0 µM,4%
same,growth inhibition,[12]; at 1.2 µM,4%
same,growth inhibition,[12]; at 3.7 µM,4%
same,growth inhibition,[12]; at 11.0 µM,6%
same,growth inhibition,[12]; at 33.0 µM,-11%
same,growth inhibition,[12]; at 100.0 µM,17%
same,growth inhibition,[13]; at 1.2 µM,5%
same,growth inhibition,[13]; at 3.7 µM,5%
same,growth inhibition,[13]; at 11.0 µM,17%
same,growth inhibition,[13]; at 33.0 µM,18%
same,growth inhibition,[13]; at 100.0 µM,22%
CC1=C(C)Cc2c(O)ccc(O)c2C1,growth inhibition,[1]; at 1.2 µM,1%
same,growth inhibition,[1]; at 3.7 µM,12%
same,growth inhibition,[1]; at 11.0 µM,25%
same,growth inhibition,[1]; at 33.0 µM,20%
same,growth inhibition,[1]; at 100.0 µM,61%
same,growth inhibition,[2]; at 1.2 µM,-1%
same,growth inhibition,[2]; at 3.7 µM,-3%
same,growth inhibition,[2]; at 11.0 µM,-3%
same,growth inhibition,[2]; at 33.0 µM,-3%
same,growth inhibition,[2]; at 100.0 µM,-20%
same,growth inhibition,[3]; at 1.2 µM,20%
same,growth inhibition,[3]; at 3.7 µM,46%
same,growth inhibition,[3]; at 11.0 µM,67%
same,growth inhibition,[3]; at 33.0 µM,43%
same,growth inhibition,[3]; at 100.0 µM,58%
same,growth inhibition,[14]; at 1.2 µM,-2%
same,growth inhibition,[14]; at 3.7 µM,2%
same,growth inhibition,[14]; at 11.0 µM,6%
same,growth inhibition,[14]; at 33.0 µM,-1%
same,growth inhibition,[14]; at 100.0 µM,29%
same,growth inhibition,[5]; at 1.2 µM,-3%
same,growth inhibition,[5]; at 3.7 µM,-3%
same,growth inhibition,[5]; [17],30%
same,growth inhibition,[5]; at 11.0 µM,-3%
same,growth inhibition,[5]; at 33.0 µM,-4%
same,growth inhibition,[5]; [18],99% (active)
same,growth inhibition,[5]; at 50.0 µM,45.8%
same,growth inhibition,[5]; at 100.0 µM,20%
same,growth inhibition,[6]; at 1.2 µM,2%
same,growth inhibition,[6]; at 3.7 µM,9%
same,growth inhibition,[6]; at 11.0 µM,18%
same,growth inhibition,[6]; at 33.0 µM,13%
same,growth inhibition,[6]; at 100.0 µM,47%
same,growth inhibition,[7]; [17],5%
same,growth inhibition,[7]; [18],98% (active)
same,growth inhibition,[7]; at 50.0 µM,33.8%
same,growth inhibition,[8]; at 1.2 µM,-10%
same,growth inhibition,[8]; at 3.7 µM,-8%
same,growth inhibition,[8]; at 11.0 µM,-7%
same,growth inhibition,[8]; at 33.0 µM,-11%
same,growth inhibition,[8]; at 100.0 µM,33%
same,growth inhibition,[9]; [17],31%
same,growth inhibition,[9]; [18],98% (active)
same,growth inhibition,[9]; at 50.0 µM,48.9%
same,growth inhibition,[10]; at 1.2 µM,-3%
same,growth inhibition,[10]; at 3.7 µM,-5%
same,growth inhibition,[10]; [17],94% (active)
same,growth inhibition,[10]; at 11.0 µM,-4%
same,growth inhibition,[10]; at 33.0 µM,3%
same,growth inhibition,[10]; [18],99% (active)
same,growth inhibition,[10]; at 50.0 µM,83% (active)
same,growth inhibition,[10]; at 100.0 µM,63%
same,growth inhibition,[11]; at 1.2 µM,-12%
same,growth inhibition,[11]; at 3.7 µM,-6%
same,growth inhibition,[11]; at 11.0 µM,-4%
same,growth inhibition,[11]; at 33.0 µM,3%
same,growth inhibition,[11]; at 100.0 µM,-4%
same,growth inhibition,[12]; at 1.2 µM,-1%
same,growth inhibition,[12]; at 3.7 µM,5%
same,growth inhibition,[12]; at 11.0 µM,12%
same,growth inhibition,[12]; at 33.0 µM,6%
same,growth inhibition,[12]; at 100.0 µM,44%
same,growth inhibition,[15]; at 1.2 µM,-21%
same,growth inhibition,[15]; at 3.7 µM,-5%
same,growth inhibition,[15]; at 11.0 µM,-9%
same,growth inhibition,[15]; at 33.0 µM,7%
same,growth inhibition,[15]; at 100.0 µM,67%
same,growth inhibition,[16]; [17],52%
same,growth inhibition,[16]; [18],99% (active)
same,growth inhibition,[16]; at 50.0 µM,93.2% (active)
same,growth inhibition,[13]; at 1.2 µM,0%
same,growth inhibition,[13]; at 3.7 µM,10%
same,growth inhibition,[13]; at 11.0 µM,18%
same,growth inhibition,[13]; at 33.0 µM,14%
same,growth inhibition,[13]; at 100.0 µM,93% (active)
